Results taken from PubChem BioAssay (NCATS).
Records with an inconclusive call do not appear. The source made the active and inactive calls. Calls follow the shape of the dose curve; as a rule, active = well fitted inhibition curve with a large enough effect; inconclusive = small, poorly fitted or top-dose-only effect; inactive = flat fitted curve, though single readings scatter.

system: not listed separately; assay: qHTS profiling for inhibitors of Plasmodium falciparum proliferation (AID 504749); also: nearly all actives have a fitted effect of over 60% in size;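 as to activity, negative = inhibition: 0% = DMSO vehicle and full inhibition = artemisinin control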; settings: P. falciparum in erythrocytes, SYBR Green DNA, 72 h; at 12.8 µM (top of the series); parasite line A
Summary of the method: (§1)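 In a 72 h erythrocytic culture (37 C, humidified, 5% CO2) at 2.5% hematocrit and 0.3% starting parasitemia, compounds were tested; SYBR Green I in detergent lysis buffer stained parasite DNA overnight.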
Potency is read from the fitted curve at half-maximal effect.

| SMILES | activity, negative = inhibition |
| --- | --- |
| NCc1ccc(S(N)(=O)=O)cc1 | 6.73% (inactive) |
| Cc1c(NC(=O)c2cccnc2)c(=O)n(-c2ccccc2)n1C | 17.3% (inactive) |
| CC(=O)SC[C@@H](Cc1ccccc1)C(=O)NCC(=O)OCc1ccccc1 | -4.01% (inactive) |

same assay, conditions: P. falciparum in erythrocytes, SYBR Green DNA, 72 h; at 12.8 µM (top of the series); parasite line B

| SMILES | activity, negative = inhibition |
| --- | --- |
| NCc1ccc(S(N)(=O)=O)cc1 | 11% (inactive) |
| Cc1c(NC(=O)c2cccnc2)c(=O)n(-c2ccccc2)n1C | 5.39% (inactive) |
| CC(=O)SC[C@@H](Cc1ccccc1)C(=O)NCC(=O)OCc1ccccc1 | -5.82% (inactive) |

same assay, conditions: P. falciparum in erythrocytes, SYBR Green DNA, 72 h; at 28.7 µM (top of the series); parasite line A

| SMILES | activity, negative = inhibition |
| --- | --- |
| O=C1c2cccc(O)c2C(=O)c2c(O)cccc21 | -0.153% (inactive) |
| COc1nccnc1NS(=O)(=O)c1ccc(N)cc1 | 0.889% (inactive) |
| O=C1c2ccccc2S(=O)(=O)N1CCCCN1CCN(c2ncccn2)CC1 | -16.2% (inactive) |
| OCC(O)CS (stereo unspecified) | 2.38% (inactive) |
| CC(CN(C)C)C(C)(O)Cc1ccc(Cl)cc1 (stereo unspecified) | 6.13% (inactive) |
| Nc1ncnc(Nc2ccccc2)n1 | -28.4% (inactive) |
| NC(=O)CCCCC1CCSS1 (stereo unspecified) | -3.84% (inactive) |
| CC(C)=CCC/C(C)=C/CO | -3.97% (inactive) |
| CCOC(=O)[C@H](CCc1ccccc1)N[C@@H](C)C(=O)N1CCC[C@H]1C(=O)O | 7.69% (inactive) |
| O=C1CC[C@@H](C(=O)O)N1 | 0.206% (inactive) |
| CCCCCCCCCCC(CO)CCCCCCCC (stereo unspecified) | -1.63% (inactive) |
| CCCCCCCC(=O)OCC(COC(=O)CCCCCCC)OC(=O)CCCCCCC | 4.54% (inactive) |
| CC(=O)N[C@@H](Cc1ccc(O)cc1)C(=O)O | 9.07% (inactive) |
| CC(=O)Oc1cccc(O)c1 | 4.48% (inactive) |
| Cc1onc(-c2ccccc2)c1-c1ccc(S(N)(=O)=O)cc1 | -24.3% (inactive) |
| Cc1c(I)c(=O)n(-c2ccccc2)n1C | 2.47% (inactive) |
| CN(C(=O)c1c(O)c2ccccc2n(C)c1=O)c1ccccc1 | 16.3% (inactive) |
| C[C@H]1COc2c(C3(N)CC3)c(F)cc3c(=O)c(C(=O)O)cn1c23 | -1.84% (inactive) |
| O=C(O)CCCCC1CCSS1 (stereo unspecified) | 5.2% (inactive) |
| CCN1CC(CCN2CCOCC2)C(c2ccccc2)(c2ccccc2)C1=O (stereo unspecified) | 10.7% (inactive) |
| CN(C/C=C/C#CC(C)(C)C)Cc1cccc2ccccc12 | -1.32% (inactive) |

same assay, conditions: P. falciparum in erythrocytes, SYBR Green DNA, 72 h; at 28.7 µM (top of the series); parasite line B

| SMILES | activity, negative = inhibition |
| --- | --- |
| O=C1c2cccc(O)c2C(=O)c2c(O)cccc21 | 3.79% (inactive) |
| COc1nccnc1NS(=O)(=O)c1ccc(N)cc1 | -0.327% (inactive) |
| O=C1c2ccccc2S(=O)(=O)N1CCCCN1CCN(c2ncccn2)CC1 | 25.9% (inactive) |
| CC(CN(C)C)C(C)(O)Cc1ccc(Cl)cc1 (stereo unspecified) | 10.7% (inactive) |
| NC(=O)CCCCC1CCSS1 (stereo unspecified) | -4.11% (inactive) |
| CC(=O)OC[C@H]1O[C@@](COC(C)=O)(O[C@H]2O[C@H](COC(C)=O)[C@@H](OC(C)=O)[C@H](OC(C)=O)[C@H]2OC(C)=O)[C@@H](OC(C)=O)[C@@H]1OC(C)=O | 21.3% (inactive) |
| O=C(c1ccccc1)C(O)c1ccccc1 (stereo unspecified) | -14.9% (inactive) |
| O=C1CC[C@@H](C(=O)O)N1 | 18.2% (inactive) |
| CCCCCCCCCCC(CO)CCCCCCCC (stereo unspecified) | 6.03% (inactive) |
| CCCCCC(C)N (stereo unspecified) | -25.4% (inactive) |
| CC(=O)N[C@@H](Cc1ccc(O)cc1)C(=O)O | 9.16% (inactive) |
| CC(=O)Oc1cccc(O)c1 | 12.6% (inactive) |
| CN(C(=O)c1c(O)c2ccccc2n(C)c1=O)c1ccccc1 | 2.94% (inactive) |
| C[C@H]1COc2c(C3(N)CC3)c(F)cc3c(=O)c(C(=O)O)cn1c23 | -23.2% (inactive) |
| O=C(O)CCCCC1CCSS1 (stereo unspecified) | 12.3% (inactive) |
| CCN1CC(CCN2CCOCC2)C(c2ccccc2)(c2ccccc2)C1=O (stereo unspecified) | -5.11% (inactive) |
| CN(C/C=C/C#CC(C)(C)C)Cc1cccc2ccccc12 | -6.19% (inactive) |

system: 3D7; assay: as above; settings: P. falciparum in erythrocytes, SYBR Green DNA, 72 h; series mostly up to 28.7 µM; activity, negative = inhibition: at the top concentration
Summary of the method: as §1

| SMILES | activity, negative = inhibition | Potency |
| --- | --- | --- |
| O=C1c2cccc(O)c2C(=O)c2c(O)cccc21 | -20.2% (inactive) | – |
| O=C1c2ccccc2S(=O)(=O)N1CCCCN1CCN(c2ncccn2)CC1 | -14.3% (inactive) | – |
| OCC(O)CS (stereo unspecified) | 2.4% (inactive) | – |
| CC(CN(C)C)C(C)(O)Cc1ccc(Cl)cc1 (stereo unspecified) | 0.0544% (inactive) | – |
| Cc1cc(-n2nc3ccc(Cl)cc3n2)c(O)c(C(C)(C)C)c1 | -3.53% (inactive) | – |
| Nc1ncnc(Nc2ccccc2)n1 | -2.72% (inactive) | – |
| NC(=O)CCCCC1CCSS1 (stereo unspecified) | 8.02% (inactive) | – |
| CC(=O)OC[C@H]1O[C@@](COC(C)=O)(O[C@H]2O[C@H](COC(C)=O)[C@@H](OC(C)=O)[C@H](OC(C)=O)[C@H]2OC(C)=O)[C@@H](OC(C)=O)[C@@H]1OC(C)=O | 3.98% (inactive) | – |
| O=C(c1ccccc1)C(O)c1ccccc1 (stereo unspecified) | -27.7% (inactive) | – |
| CC(C)=CCC/C(C)=C/CO | 0.23% (inactive) | – |
| CCOC(=O)[C@H](CCc1ccccc1)N[C@@H](C)C(=O)N1CCC[C@H]1C(=O)O | 1.47% (inactive) | – |
| NCc1ccc(S(N)(=O)=O)cc1 | 3.92% [at 12.8 µM] (inactive) | – |
| O=C1CC[C@@H](C(=O)O)N1 | 0.164% (inactive) | – |
| Cc1c(NC(=O)c2cccnc2)c(=O)n(-c2ccccc2)n1C | 8.54% [at 12.8 µM] (inactive) | – |
| CCCCCCCCCCC(CO)CCCCCCCC (stereo unspecified) | -2.21% (inactive) | – |
| O=C1c2ccccc2C(=O)C1c1ccc(Br)cc1 | – | 11.2 µM (active) |
| CCCCCCCC(=O)OCC(COC(=O)CCCCCCC)OC(=O)CCCCCCC | 1.17% (inactive) | – |
| CC(=O)N[C@@H](Cc1ccc(O)cc1)C(=O)O | 6.7% (inactive) | – |
| CC(=O)Oc1cccc(O)c1 | 5.09% (inactive) | – |
| Cc1onc(-c2ccccc2)c1-c1ccc(S(N)(=O)=O)cc1 | 1.56% (inactive) | – |
| Cc1c(I)c(=O)n(-c2ccccc2)n1C | 9.97% (inactive) | – |
| CN(C(=O)c1c(O)c2ccccc2n(C)c1=O)c1ccccc1 | -2.57% (inactive) | – |
| CC(=O)SC[C@@H](Cc1ccccc1)C(=O)NCC(=O)OCc1ccccc1 | -12.5% [at 12.8 µM] (inactive) | – |
| O=C(O)CCCCC1CCSS1 (stereo unspecified) | 4.77% (inactive) | – |
| CCN1CC(CCN2CCOCC2)C(c2ccccc2)(c2ccccc2)C1=O (stereo unspecified) | -8.86% (inactive) | – |
| Cc1cc(C)c(NC(=O)CN(CC(=O)O)CC(=O)O)c(C)c1Br | 2.99% (inactive) | – |
| CN(C/C=C/C#CC(C)(C)C)Cc1cccc2ccccc12 | 9.12% (inactive) | – |
